Screens (PubChem BioAssay)
A selection: hits, their analogues and other compounds. The true share with any hit is near 1.4%.
eLon inh: inhibitors of E. coli Lon protease; P0A9M0; purified E. coli Lon protease, fluorescence polarization; inhibition, % at 7.94 µM; hit rate 0.42% among 360,000; AID 602123; in the data active means inhibition above about 13%, passing the limit was not always enough
MEX-5 binding: C. elegans MEX-5 TCR-2 RNA binding activity; Q9XUB2; MEX-5/FITC-TCR2 RNA binding, fluorescence polarization; active compounds read low; activity score (negative = inhibition of binding), % at 10 µM; hit rate 0.38% among 300,000; AID 1832;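 active means inhibition past about -25% in most replicates, and total fluorescence under double the plate's negative control median, limit read from the data; inconclusive means replicates evenly split on the limit, or fluorescence at least double controls; inactive means too little inhibition in most replicates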
GLD-1 TGE inh: GLD-1-TGE RNA interaction inhibition (C. elegans) | Q17339 | purified GLD-1 + fluorescein TGE RNA, fluorescence polarization | AID 2280 | inhibition, % at 5.96 µM | hit rate 0.44% among 320,000;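 active means percent inhibition above a per-plate cutoff, the plate mean of test compounds plus 3 SD, cut at about 30% in these data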
MCL1-BIM inh: MCL1-BIM-BH3 interaction inhibition (human); Q07820; GST-MCL1 / FITC-Bim-BH3 fluorescence polarization; inhibition, % at 10.9 µM; hit rate 0.68% among 320,000;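 active means inhibition above the mean inhibition of all tested compounds plus 3 SD, set per campaign, cut at about 40% in these data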;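 further: higher means more loss of mP so more displacement of Bim peptide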
Target sequence (Q07820 whole entry, looked up): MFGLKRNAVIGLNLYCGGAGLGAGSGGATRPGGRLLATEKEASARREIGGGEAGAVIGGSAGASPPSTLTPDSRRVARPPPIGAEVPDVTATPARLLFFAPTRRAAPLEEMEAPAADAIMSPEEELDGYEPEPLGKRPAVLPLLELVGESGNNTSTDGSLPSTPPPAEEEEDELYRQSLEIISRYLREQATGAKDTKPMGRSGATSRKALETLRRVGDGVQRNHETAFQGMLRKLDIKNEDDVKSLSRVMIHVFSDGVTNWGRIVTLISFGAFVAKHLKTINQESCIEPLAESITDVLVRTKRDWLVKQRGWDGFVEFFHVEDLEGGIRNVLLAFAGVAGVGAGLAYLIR
BCLXL inh: Bcl-xL (human) inhibition | hit rate 0.7% among 320,000 | inhibition, % at 10.9 µM | Q07817 | GST-Bcl-xL / FITC-Bim BH3 peptide fluorescence polarization;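 active means inhibition above the mean of all tested compounds plus 3 SD, cutoff set per campaign, cut at about 30% in these data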;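 further: inhibitors lower millipolarization by displacing the labeled peptide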
Target sequence (Q07817 whole entry, looked up): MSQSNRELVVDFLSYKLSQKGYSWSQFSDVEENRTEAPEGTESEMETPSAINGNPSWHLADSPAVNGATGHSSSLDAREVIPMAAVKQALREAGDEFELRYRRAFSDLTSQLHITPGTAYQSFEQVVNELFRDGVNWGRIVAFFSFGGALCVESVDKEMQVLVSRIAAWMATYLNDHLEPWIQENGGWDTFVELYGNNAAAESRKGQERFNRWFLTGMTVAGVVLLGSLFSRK
Large screens that a line does not name were inactive.

CCn1c(C)cc(=S)c2ccccc21	MEX-5 binding -52
Cc1nnc(NC(=O)CSc2nnc(Cc3cccn3C)n2-c2cccc(C)c2C)s1	BCLXL inh 104.5 (no result: eLon inh)
Cc1ccsc1C(=O)OCC(=O)Nc1c(Cl)cccc1C(F)(F)F	none
CCN1CCc2c(sc(NC(=O)c3ccc4ccccc4c3)c2C(N)=O)C1	MEX-5 binding -46
Cc1ccc(C(C)C)c(OCC(=O)NN=C2CCCCCCC2)c1	none
COc1ccccc1/C=C(\C#N)C(=O)Nc1ccc(S(N)(=O)=O)cc1	none
CN(C)c1ccc(/C=N/NC(=O)c2cnc3ccccc3c2)cc1	MEX-5 binding -43.9
CN1CCc2c(sc3c2C(=O)NC(c2ccccc2)N3)C1 (configuration not stated)	BCLXL inh 41.3
COc1ccc(C2CC(c3cccs3)=NN2c2ccc(C=O)cc2)cc1 (configuration not stated)	MEX-5 binding -47 (no result: eLon inh)
O=C(Nc1ccc(S(=O)(=O)Nc2nccs2)cc1)c1ccc(N2C(=O)c3ccccc3C2=O)cc1	MEX-5 binding -29
Cc1sc(NC(=O)c2sc3nc4c(C)cccc4cc3c2N)c(C#N)c1C	none
CSc1nc(=S)c2[nH]c(=S)[nH]c2[nH]1	MEX-5 binding -99 (no result: GLD-1 TGE inh, MCL1-BIM inh, BCLXL inh)
O=Cc1sc([O-])nc1-[n+]1ccc2ccccc2c1	MCL1-BIM inh 41, BCLXL inh 47 (no result: eLon inh)
CCc1c(C)[nH]c2ccc(OC)cc2c1=S	none (no result: MEX-5 binding, GLD-1 TGE inh, MCL1-BIM inh, BCLXL inh)
CCOC(=O)CN=C1CC(C)(C)CC2=C1Sc1ncnc(N(C)C)c1N2	BCLXL inh 38
COc1cc(/C=C2\C(C)=C(C#N)c3nc(N)c(C#N)c(C)c32)ccc1OCC(=O)O	BCLXL inh 34.5
COc1ccc(-c2cc3c(=O)n(CC(=O)Nc4ccc(C(C)=O)cc4)ncn3n2)cc1	BCLXL inh 73
O=C(COC(=O)c1cnccn1)Nc1ncc(Cl)cc1Cl	BCLXL inh 33.9
c1ccc2nc(N3CCCC3)c(N3CCCC3)nc2c1	MCL1-BIM inh 44.4, BCLXL inh 38.7
CCOC(CCNC(=O)c1cn(C)c(=O)c2c1c1ccccc1n2C)OCC	none
Cc1c(Br)c([N+](=O)[O-])nn1CC(=O)N1CCCc2ccccc21	none
O=C1Cc2cccc(=O)c(O)c2C(=O)O1	none (no result: MEX-5 binding, GLD-1 TGE inh, MCL1-BIM inh, BCLXL inh)
CCN1/C(=C/c2ccc3cccc(C)c3[n+]2CC)Sc2ccccc21	MEX-5 binding inconclusive, GLD-1 TGE inh 47
COc1cccc(C(=O)Nc2ccc(NC(=O)C(C)(C)C)cn2)c1	none
N#Cc1c(C#N)c(O)c2ccccc2c1O	MCL1-BIM inh 44, BCLXL inh 45
N#Cc1cccc(NC(=O)c2cc(C3CCCCN3S(=O)(=O)c3cccc4cccnc34)on2)c1 (configuration not stated)	none (no result: MEX-5 binding, GLD-1 TGE inh, MCL1-BIM inh, BCLXL inh)
Cc1cccc(-n2ccnc2SCC(=O)Nc2nccs2)c1	none
CC(=O)N1c2ccc3ccccc3c2C2C=CCC2C1c1ccc(Br)cc1 (configuration not stated)	GLD-1 TGE inh 41, BCLXL inh 37 (no result: eLon inh, MEX-5 binding)
CCOC(=O)N1CCN(Cc2ccccc2F)CC1	none
O=C(NC(Cc1c[nH]c2ccccc12)C(=O)NCCCN1CCOCC1)c1cccs1 (configuration not stated)	none
Cc1ccccc1-n1c(=O)cc(NCC2CCCO2)[nH]c1=O (configuration not stated)	BCLXL inh 35.8
O=C1CS/C(=N/N=C/c2cccs2)N1	MEX-5 binding -32.3
COc1ccc(NC(=O)c2nc3nccc(C)n3n2)cn1	BCLXL inh 34
CC(=O)c1ccc(NC(=O)/C(=C\c2ccc(F)cc2)NC(=O)c2ccco2)cc1	none
CCN(CC)c1ccc2ccc(=O)oc2c1	none
CCc1ccc(/C=C2/SC(=S)N(CCC(=O)Nc3ccc(C(=O)O)cc3)C2=O)cc1	BCLXL inh 189
CN(C)c1ccc(/C=C2\N=C(C(C)(C)C)OC2=O)cc1	MEX-5 binding -42.9
CC(=O)N1N=C(c2ccccc2)CC1c1cn(C)c2ccccc12 (configuration not stated)	none
C[C@H](CO)N1C[C@H](C)[C@@H](CN(C)S(=O)(=O)c2ccc(Cl)cc2)Oc2ccc(NS(=O)(=O)c3ccccc3)cc2CC1=O	eLon inh 19 (no result: MEX-5 binding, MCL1-BIM inh, BCLXL inh)
COc1cc(N=Nc2ccccc2C(=O)O)ccc1O	none
Cc1cccc2cc3c(N)c(C#N)sc3nc12	BCLXL inh 34.8
Cc1cc(-c2ccccc2C(=O)O)on1	none
CCC/C(C#Cc1ccc(N(C)C)cc1)=C1/c2ccccc2C(=O)N1c1ccccc1	GLD-1 TGE inh 119 (no result: MEX-5 binding, MCL1-BIM inh, BCLXL inh)
CCOc1ccc(Cc2c(C)[nH]c3ccc(C(=O)O)cc3c2=S)cc1	BCLXL inh 31
CCN(CC)c1ccc(/C=c2/sc3nnc(-c4ccccc4C)n3c2=O)cc1	MEX-5 binding -63
COc1ccc(-c2[nH]ncc2CNC(C)c2cn(C)nc2C)c(F)c1 (configuration not stated)	BCLXL inh 67.9
CCOc1ccc(N(CC(=O)NC2CC2)S(=O)(=O)c2ccc(C)cc2)cc1	none
Cc1ccc(C)c(Cn2c(=O)n(CCCC(=O)NCc3ccco3)c(=O)c3ccccc32)c1	none
O=C(NCc1ccc2c(c1)OCO2)c1cc(=O)[nH]c2ccccc12	none
COC(=O)C(C)(C)ONC(=O)Nc1ccccc1	none
CCCC(C)C(=O)Nc1ccc(Cl)cn1 (configuration not stated)	BCLXL inh 162
COc1ccc(-c2coc3cc4oc(=O)cc(-c5ccccc5)c4cc23)cc1F	BCLXL inh 37 (no result: MEX-5 binding)
COc1cccc(/C(O)=C/c2nc3ccc(C(=O)NCCc4ccc(Cl)cc4)cc3[nH]c2=O)c1	MEX-5 binding -49.0 (no result: GLD-1 TGE inh, MCL1-BIM inh, BCLXL inh)
O=c1cc(CN2CCc3ccccc32)nc2sccn12	none
Cc1ccc(C)c(S(=O)(=O)NCCN2CCOCC2)c1	none
COc1cc2c(cc1OC)CN(C(=O)c1ccc(S(=O)(=O)N(C)c3ccccc3)cc1)CC2	none
Cc1ccc(-c2csc(N3CCN(CCCn4c(-c5ccncc5)nc5ccccc54)CC3)n2)cc1	none
O=C1CS/C(=N/N=C/c2ccncc2)N1	none
FC(F)(F)c1ccccc1C1=CC(c2ccccc2)n2ncnc2N1 (configuration not stated)	none
O=C(c1ccco1)N1N=C(c2ccc3nccnc3c2)CC1c1ccccc1 (configuration not stated)	none
CN(C)C=Nc1nc2ccccc2nc1N1CCCC1	MCL1-BIM inh 41.3, BCLXL inh 42.8
CC(=O)C1(C)OC(N)=C(C#N)C(c2ccccc2)C1(C#N)C#N (configuration not stated)	BCLXL inh 42.9
